Sm TGR block = qHTS Assay for the Inhibitors of Schistosoma Mansoni Peroxiredoxins; Schistosoma mansoni thioredoxin glutathione reductase (TGR), Q962Y6; purified TGR, DTNB reduction, TNB absorbance 405 nm; Potency, µM (series often up to 114 µM), usual class: inhibitors; 360,000 compounds, 3% hits; AID 485364, 2010; note: nearly all actives have a fitted effect of over 60% in size
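TGR 20 nM + NADPH 100 uM (dispensed conc.), cpd preinc 15 min RT; start with NADPH (500 uM addition) then DTNB (15 mM addition). Kinetic TNB absorbance, 405 nm filter. Four-parameter Hill fit across titration.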
Shiga inhibitor = A qHTS for Small Molecule Inhibitors of Shiga Toxin; 290,000 compounds, 9.2% hits; Vero cells, Shiga toxin protein synthesis inhibition reporter; AID 2315, 2010; inhibition, % at 38.7 µM; in the data active = inhibition mostly above about 28%, no sharp cut-off; inactive = mostly below about 43%
Pf growth 96h = Primary qHTS for delayed death inhibitors of the malarial parasite plastid, 96 hour incubation | P. falciparum luciferase reporter growth, 96 h | 320,000 compounds, 6.9% hits | Potency, µM (highest dose often 28.7 µM), most hits filed as inhibitors
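P. falciparum expressing integrated firefly luciferase, in erythrocytes at 2% hematocrit, 0.05% parasitemia, incubated with compounds 96 h at 37 C, 5% CO2. Growth inhibition read as loss of luminescence; two-generation exposure targets delayed-death apicoplast inhibitors.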
Cycloheximide cs = Cycloheximide Counterscreen for Small Molecule Inhibitors of Shiga Toxin; cell reporter, cycloheximide protein synthesis inhibition counterscreen; max response, %; 300,000 compounds, 12% hits; AID 2314, 2010; in the data active = max response mostly above about 13%, no sharp cut-off; inactive = mostly below about 14%; note: read at 38.3 µM for the half of the compounds with a filed dose
NS1 function inh = qHTS Assay for Inhibitors of Influenza NS1 Protein Function; 270,000 compounds, 0.4% hits; Potency, µM (doses to about 46.1 µM); calls by dose curve; note: actives are rising curves; nearly all actives have a fitted effect of over 50% in size
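Read-out: OD600 growth recovery of NS1-expressing budding yeast. Cells grown overnight at 30C in -URA glucose medium, washed, resuspended and diluted 1:100 in 2% galactose assay medium, pH 6.0. Same strain lacking NS1 served as positive control.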
Pf growth 48h = Primary qHTS for delayed death inhibitors of the malarial parasite plastid, 48 hour incubation. P. falciparum luciferase growth in erythrocytes, 48 h. Potency, µM (top dose mostly 28.7 µM), usual class: inhibitors. 310,000 compounds, 5.9% hits
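First compound was added to culture medium, then infected red cells at 0.1% parasitemia and 2% hematocrit (final). After incubation at 37 C under 5% CO2, luciferase detection reagent was dispensed and light output recorded.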
A number is an active result; - = inactive; ? = inconclusive; . = not tested or not shown; [ ] = remark or other dose. Shown are actives, neighbours in structure and some others; about 21% of the full set was active somewhere. Unless noted, calls come from the whole dose curve; as a rule, active = well fitted curve in the direction sought with a large enough effect; inconclusive = small, poorly fitted or top-dose-only effect, or another doubt; inactive = no such curve, though single readings can be large; an effect the other way counts as inactive or inconclusive.

SMILES	Sm TGR block	Shiga inhibitor	Pf growth 96h	Cycloheximide cs	NS1 function inh	Pf growth 48h
Cc1c(C(=O)NCc2cccs2)oc2ccccc12	-	30.1	.	18.7	-	-
NC1=NC(c2cccc(Cl)c2)N(CCc2ccc(F)cc2)C(N)=N1 (stereo unspecified)	-	-	?	-	-	-[0.00184 µM]
CS(=O)(=O)N1CCc2cc(C(=O)N3CCCC3)ccc21	-	-	?	-	.	-
CCc1nc2ccc(C(=O)N3CCN(c4ccccc4)CC3)cc2nc1CC	-	-	2.6µM	-	-	-
CCc1ccc(NC(=O)c2cnn(-c3ccccc3)c2C2CCNCC2)cc1	-	-	-	-	.	?
CC(C)NOC(=O)c1ccc(Cl)cc1	-	-	?	46	.	-
O=[N+]([O-])c1ccc(/C=N/NC(=S)Nc2ccccc2)o1	?	48	-	23	-	-
COc1ccccc1NS(=O)(=O)c1cccc(NC(=O)c2nn(C)c(=O)c3ccccc23)c1	-	.	10µM	.	.	?
O=C(NC1CC1)C1CCN(C2CCN(Cc3ccccc3C(F)(F)F)CC2)CC1	-	-	-	-	-	?
COc1cc(C(=O)NC2CCN(CC(=O)NC3CCCCC3C)CC2)cc(OC)c1OC (stereo unspecified)	-	-	?	-	-	-
Cc1cc(NC(=O)CSc2ccnc(=O)[nH]2)no1	-	.	-	.	.	-
COc1ccc(-n2nc(C(=O)NCC(=O)N3CC(C)CC(C)C3)c3ccccc3c2=O)cc1OC (stereo unspecified)	-	-	1.7µM	-	-	5.9µM
Cc1c(C(=O)NC(=S)NCc2cccnc2)cccc1[N+](=O)[O-]	-	-	-	-	-	-
Nc1ccc(C(O)(C(F)(F)F)C(F)(F)F)cc1	-	-	-	-	-	.
CC(C)(C)OC(=O)N[C@@H](Cc1ccccc1)C(=O)NCC1CCC(C(=O)N[C@@H](CC(=O)O)C(=O)O)CC1 (stereo partly specified)	-	-	-	-	-	.
COCCNC(=O)CCc1nnc(Cc2ccc(-c3ccccc3)cc2)o1	-	-	12µM	-	-	-
O=C(NCc1ccco1)c1ccc2c(=O)n(Cc3ccco3)c(SCC(=O)N3CCCC3)nc2c1	?	39	-	33	-	?
Cn1c(/C=C/c2ccccc2)nc2ccccc21	-	-	-	-	-	-
O=C(NCCC1=CCCCC1)C1COc2ccccc2O1 (stereo unspecified)	-	54	-	20	-	-
CCCN1CCCc2ccccc21	?	-	?	-	-	.
COCCN(C(=S)Nc1cc(C)cc(C)c1)C(C)c1ccco1 (stereo unspecified)	-	-	?	-	.	-
O=C(COc1ccccc1Br)NCc1ccccn1	-	64	?	29	-	.
CCc1ccccc1NC(=O)Cc1c(C(=O)O)[nH]c2ccc(Cl)cc12	-	.	.	.	.	.
COc1cccc(NC(=O)COC(=O)C2C3CC4OC(=O)C2C4C3)c1 (stereo unspecified)	-	-	-	20.9	-	-
Cc1ccc2nc(-c3ccc(S(=O)(=O)N4CCOCC4)cc3)cn2c1	-	-	.	23.8	-	-
SMILES	Sm TGR block	Shiga inhibitor	Pf growth 96h	Cycloheximide cs	NS1 function inh	Pf growth 48h
COC(=O)c1ccccc1NC(=O)CCCn1nc(C)c2sc3ccccc3c2c1=O	-	.	.	.	.	.
Oc1c(C=Nc2ccc(Cl)cn2)sc2ccccc12	-	14.0	-	28.6	-	-
COc1cccc(-n2c(/C=C/c3ccc(O)c(O)c3)nc3ccccc3c2=O)c1	-	-	9.28µM	-	-	?
COc1cccc(C2=NN(C(=O)c3cccs3)C(O)(C(F)(F)F)C2)c1 (stereo unspecified)	-	-	-	-	.	3.7µM
O=C(NCC1CCCCC1)c1cccc(-c2ccc(O)cc2)c1	-	-	?	-	-	?
COc1ccc(N2CC(C(=O)NCc3n[nH]c(=O)c4ccccc34)CC2=O)cc1 (stereo unspecified)	-	.	-	.	.	-
CCOc1ccc(-c2n[nH]c(C)c2Oc2ccc(OC)cc2)c(O)c1	-	-	.	-	-	13.1µM
O=c1oc2ccccc2c(Nc2cccc3cccnc23)c1[N+](=O)[O-]	.	-	-	-	-	-
Cc1ccc(OCCSc2nc3ccccc3n2CC(=O)N2CCCCC2)cc1C	-	.	.	.	.	.
COC(=O)c1cc2oc(C)cc2n1Cc1ccc(C)cc1	-	.	.	.	.	.
CCN(CC)CC(O)Cn1c(C)c(-c2ccccc2)c2cc([N+](=O)[O-])ccc21 (stereo unspecified)	-	-	-	-	-	.
c1csc(COc2ccccc2CNC2CCCCC2)c1	-	-	-	-	-	?
CC(C)(C)NC(=O)NC(=O)COC(=O)c1cc[n+]([O-])cc1	-	-	-	-	.	-

Source: PubChem
